# Results filed as inconclusive are left out. Active and inactive are the calls of the source. Calls follow the shape of the dose curve; as a rule, active = well fitted inhibition curve with a large enough effect; inconclusive = small, poorly fitted or top-dose-only effect; inactive = flat fitted curve, though single readings scatter.
# Target: Ubiquitin carboxyl-terminal hydrolase 1 (Homo sapiens) (UniProt O94782)
# Assay: Inhibitors of USP1/UAF1: Pilot qHTS (AID 504865); also: nearly all actives have a fitted effect of over 35% in size;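 as to activity change, negative = inhibition: rhodamine fluorescence freed from ubiquitin-rhodamine substrate followed over time; top concentration of the series differs between compounds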
# Conditions: purified USP1/UAF1, Ub-rhodamine cleavage fluorescence; series mostly up to 114 µM; activity change, negative = inhibition: at the top concentration
# How it was run: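 1nM USP1/UAF1 + cpd, 15 min RT; start w/ Ub-Rho 150nM final; kinetic FL 480/540 nm, 6 reads q60 s. Buffer 50mM HEPES pH 7.8, 0.5mM EDTA, 1mM TCEP, 0.01% Tween-20, 0.1 mg/ml BSA.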
# % is scaled to controls: 0 for no effect and ±100 for the full control effect; potency is read from the fitted curve at half-maximal effect.
# Ubiquitin carboxyl-terminal hydrolase 1 (Homo sapiens), sequence (O94782 whole entry, looked up): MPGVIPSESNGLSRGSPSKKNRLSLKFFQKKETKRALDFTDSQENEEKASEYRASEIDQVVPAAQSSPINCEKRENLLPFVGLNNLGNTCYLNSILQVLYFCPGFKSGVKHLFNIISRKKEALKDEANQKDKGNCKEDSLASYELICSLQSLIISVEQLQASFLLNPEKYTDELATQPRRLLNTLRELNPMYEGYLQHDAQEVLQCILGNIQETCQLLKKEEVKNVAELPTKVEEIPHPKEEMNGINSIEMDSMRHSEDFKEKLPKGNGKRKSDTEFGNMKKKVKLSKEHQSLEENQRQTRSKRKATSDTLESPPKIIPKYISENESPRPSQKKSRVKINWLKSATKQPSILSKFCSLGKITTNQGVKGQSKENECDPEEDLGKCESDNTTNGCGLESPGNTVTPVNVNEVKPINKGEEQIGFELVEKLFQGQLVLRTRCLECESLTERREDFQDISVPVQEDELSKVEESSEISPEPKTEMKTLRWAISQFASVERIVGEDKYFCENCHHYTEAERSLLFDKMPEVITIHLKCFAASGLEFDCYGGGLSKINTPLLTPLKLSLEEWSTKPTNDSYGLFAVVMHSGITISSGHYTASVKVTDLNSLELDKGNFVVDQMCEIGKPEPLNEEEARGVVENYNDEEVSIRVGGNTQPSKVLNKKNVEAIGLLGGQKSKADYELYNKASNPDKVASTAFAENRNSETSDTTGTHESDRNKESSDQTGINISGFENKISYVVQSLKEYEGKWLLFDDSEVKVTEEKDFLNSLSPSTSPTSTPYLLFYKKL
SMILES,Potency,"activity change, negative = inhibition"
Nc1ccc(S(N)(=O)=O)cc1,inactive,–
O=C(O)c1cc(=O)c2c(OCC(O)COc3cccc4oc(C(=O)O)cc(=O)c34)cccc2o1,inactive,–
Cc1ccc(C)c(OCCCC(C)(C)C(=O)O)c1,inactive,–
CC[C@]1(O)C[C@H]2CN(CCc3c([nH]c4ccccc34)[C@@](C(=O)OC)(c3cc4c(cc3OC)N(C=O)[C@H]3[C@@](O)(C(=O)OC)[C@H](OC(C)=O)[C@]5(CC)C=CCN6CC[C@]43[C@@H]65)C2)C1,–,-10.2% (inactive)
C=C(c1ccc(C(=O)O)cc1)c1cc2c(cc1C)C(C)(C)CCC2(C)C,22.4 µM (active),–
CCC1=C(C)CN(C(=O)NCCc2ccc(S(=O)(=O)NC(=O)NC3CCC(C)CC3)cc2)C1=O (configuration not stated),inactive,–
CCOc1cc(CC(=O)N[C@@H](CC(C)C)c2ccccc2N2CCCCC2)ccc1C(=O)O,–,2.94% [at 54.9 µM] (inactive)
CN(C)CCc1c[nH]c2ccc(Cn3cncn3)cc12,–,-4.36% (inactive)
CN(C)C(=O)COC(=O)Cc1ccc(OC(=O)c2ccc(N=C(N)N)cc2)cc1,–,-6.71% (inactive)
N=C(N)c1ccc2cc(OC(=O)c3ccc(N=C(N)N)cc3)ccc2c1,–,-12.9% (inactive)
CN1CCC(=C2c3ccccc3CCc3sccc32)CC1,inactive,–
C[Se]CCC(N)C(=O)O (configuration not stated),–,2.5% (inactive)
Cc1ccc(S(=O)(=O)NC(=O)NN2CC3CCCC3C2)cc1 (configuration not stated),inactive,–
N=C(N=C(N)N)N1CCOCC1,–,6.17% [at 54.9 µM] (inactive)
NS(=O)(=O)c1cc(C(=O)O)c(NCc2ccco2)cc1Cl,inactive,–
Cc1cc2cc3c(C)cc(=O)oc3c(C)c2o1,–,-8.32% [at 54.9 µM] (inactive)
C=CCc1cc(OC)c(O)c(C(=O)NCCO)c1,–,-2.35% (inactive)

# From PubChem BioAssay (NCATS)
